# Compound activity (PubChem BioAssay)
# Anthrax LF inh2 = inhibitors of Bacillus anthracis lethal factor protease | AID 588501 | inhibition, % at 10 µM | hit rate 0.12% among 360,000 | multiplex microsphere protease cleavage assay, LF; also: plate controls were buffer without enzyme for full effect and enzyme alone for no effect
# Target sequence (P15917 whole entry, looked up): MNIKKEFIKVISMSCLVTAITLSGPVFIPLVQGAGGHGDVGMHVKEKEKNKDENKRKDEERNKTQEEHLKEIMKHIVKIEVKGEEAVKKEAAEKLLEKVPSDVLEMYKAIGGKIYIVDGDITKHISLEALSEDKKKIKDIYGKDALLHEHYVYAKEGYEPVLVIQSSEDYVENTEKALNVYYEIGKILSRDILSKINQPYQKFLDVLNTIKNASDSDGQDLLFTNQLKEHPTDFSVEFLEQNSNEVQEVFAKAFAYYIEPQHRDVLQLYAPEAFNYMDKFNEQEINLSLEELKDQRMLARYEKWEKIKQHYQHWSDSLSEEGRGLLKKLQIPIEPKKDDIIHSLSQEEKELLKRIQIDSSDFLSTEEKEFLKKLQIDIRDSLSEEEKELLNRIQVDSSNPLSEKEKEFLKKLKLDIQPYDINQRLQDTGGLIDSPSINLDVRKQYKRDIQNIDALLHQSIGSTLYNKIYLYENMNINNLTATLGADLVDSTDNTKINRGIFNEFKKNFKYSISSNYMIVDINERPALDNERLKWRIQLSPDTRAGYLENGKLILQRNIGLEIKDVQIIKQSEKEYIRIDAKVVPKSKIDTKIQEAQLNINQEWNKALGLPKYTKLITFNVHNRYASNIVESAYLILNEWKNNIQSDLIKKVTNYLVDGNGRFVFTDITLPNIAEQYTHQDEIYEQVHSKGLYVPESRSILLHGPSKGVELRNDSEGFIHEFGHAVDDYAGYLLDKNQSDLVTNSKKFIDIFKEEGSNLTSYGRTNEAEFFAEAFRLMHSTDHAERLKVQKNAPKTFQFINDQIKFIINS
# BoNT A protease = BoNT A light chain protease inhibition. multiplex microsphere protease substrate cleavage, flow cytometry. hit rate 0.17% among 360,000. inhibition, % at 10 µM; also: plate controls were buffer without enzyme for full effect and enzyme alone for no effect
# Bead autofluor = compound fluorescence in toxin protease inhibitor counterscreen; compound autofluorescence counterscreen, microsphere flow cytometry; stronger effect = higher value; fluorescence intensity (no concentration beside the values); hit rate 3.1% among 360,000; AID 624483; in the data active = fluorescence intensity above about 16000; inconclusive = no clear call, values can overlap the other calls
# SSB-PriA inh = inhibitors of Klebsiella pneumoniae PriA binding to SSB C-terminal tail; AlphaScreen SSBct-PriA binding, biotinylated peptide; inhibition, % at 33 µM; hit rate 0.6% among 430,000; AID 1272365; in the data active = inhibition mostly above about 37%, no sharp cut-off; inactive = mostly below about 20%;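 also: plate controls were negative control peptide for no effect and reference peptide for full effect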
# BoNT F protease = blocks Botulinum neurotoxin F light chain protease. Multiplex microsphere protease cleavage assay, flow cytometry. inhibition, % at 10 µM. hit rate 0.22% among 360,000. AID 588497; in the data active = inhibition above about 35%, passing the limit was not always enough; inconclusive = no clear call, values can overlap the other calls; also: plate controls were buffer without enzyme for full effect and enzyme alone for no effect
# Starred values were filed as active, the others as inactive; ? = inconclusive; · = no result given; ! = not active in a repeat. Only some compounds are listed: those with a hit (about 3.1% of all), similar ones and a draw of the others. Rule as the data show it, unless noted: active = inhibition above about 30%; inconclusive = no clear call, values can overlap the other calls; inactive = below that.
SMILES,Anthrax LF inh2,BoNT A protease,Bead autofluor,SSB-PriA inh,BoNT F protease
O=C(CSc1ccccc1C(=O)O)Nc1cccc(C(=O)O)c1,0.4,?,21124*,-4.2,3.2
C=c1cc(C)n(CC(=O)Nc2ccsc2C(=O)OC)c(=O)c1=C1N=C(c2ccc(F)cc2)NO1,·,·,·,-14.0,·
CC(C)C(=O)Nc1cccc(NC(=S)NC(=O)c2ccc([N+](=O)[O-])cc2)c1,-1.2,?,22965*,-7.6,-4.3
O=C1CC(c2ccccc2)=NN1c1ccccc1,-0.5,0.1,2740,6.2,2.4
Cn1cc(S(=O)(=O)N2CCCN(C(=O)c3ccc(OC(F)(F)F)cc3)CC2)cn1,·,·,·,-6.0,·
CC1=Nn2c(nnc2-c2ccco2)SC1,0.1,2.0,22078*,-5.0,3.1
Cc1nn(-c2ccccc2)c(OC(=O)c2cccs2)c1S(=O)(=O)c1ccccc1,-1.4,0.1,2311,-7.0,-4.3
CCn1c2ccccc2c2cc(/C(C)=N/O)ccc21,-3.3,-0.4,1969,·,-5.1
Fc1ccccc1Nc1nc(-c2ccccn2)cs1,·,·,·,77.1*,·
CCN(CC)c1ccc2cc(-c3nc(-c4cc5ccccc5oc4=O)cs3)c(=O)oc2c1,46.6*,87.2*,7684,-0.1,22.8
CC(=O)Nc1nc(COc2ccccc2)cs1,0.1,-0.5,11092,4.2,2.0
Cc1ccc(CN2C(=O)CCC2C(=O)NCc2cccnc2)cc1 (stereo unspecified),-6.0,3.6,21210*,-6.2,2.1
Cc1cccc2sc(N(CCCN3CCOCC3)C(=O)/C=C/c3cccs3)nc12,·,·,·,-28.0,·
O=C(CSc1nnc2ccc3ccccc3n12)c1ccc(Oc2ccccc2)cc1,·,·,·,-18.0,·
Cc1nc2ccccc2c2nc(NC(=O)Cc3ccccc3)nn12,-8.2,?,17263*,-1.3,-6.6
Cc1cc(C(F)(F)F)nc(CCNC(=O)c2ccc3nsnc3c2)n1,·,·,·,-20.0,·
O=C(Nc1cccnc1)c1cc2c(ccc3ccccc32)o1,-5.9,0.4,23266*,3.2,-2.3
Cc1nnc(NC(=O)C2CCCC2)s1,0.5,1.2,5972,-14.7,-2.1
Cc1ccc(-c2nnn(CC(=O)N(c3cccc(O)c3)C(C(=O)NC(C)(C)C)c3cccs3)n2)o1 (stereo unspecified),-2.0,0.0,16505*,1.1,0.0
COc1cc(-c2noc(CCCC(=O)NCc3ccco3)n2)cc(OC)c1OC,0.6,3.5,21043*,4.0,5.5
N/C(=N\OC(=O)CCC1CCCCC1)c1cccnc1,-4.3,-2.2,21493*,·,-2.3
COc1ccc(Br)c(C(=O)N2CCS[C@H](c3ccccc3Cl)CC2)c1,·,·,·,11.0,·
CSCC(C)(O)CNC(=O)Nc1ccccc1F (stereo unspecified),·,·,·,-7.0,·
CC1(C(=O)Nc2c(F)c(F)c(F)c(F)c2F)CC1(Br)Br (stereo unspecified),31.1*,1.6,4037,-6.5,?
CCOc1cc(NC(=S)Nc2cccc(OC)c2)c(OCC)cc1NC(=O)C(C)C,-5.6,?,23255*,2.6,-3.2
SMILES,Anthrax LF inh2,BoNT A protease,Bead autofluor,SSB-PriA inh,BoNT F protease
CCCCOc1ccc(C(=O)CSc2nc3c([nH]2)c(=O)n(C)c(=O)n3C)cc1,·,·,·,-5.0,·
Cc1onc(-c2ccccc2Cl)c1C(=O)NCCCN1CCOC(c2ccccc2)C1 (stereo unspecified),·,·,·,-10.0,·
CSc1ccccc1NC(=O)CC1CCCCN1S(=O)(=O)c1ccccc1 (stereo unspecified),·,·,·,13.0,·
O=c1nc2s/c(=C\c3ccco3)c(=O)n2nc1Cc1ccc(F)cc1,-1.9,-2.0,25032*,·,-4.3
CCCSc1nnc(CNC(=O)c2c(F)cccc2Cl)n1-c1ccc(Cl)c(Cl)c1,·,·,·,-11.0,·
O=C(Nc1nc(-c2ccccn2)cs1)c1ccc(Br)s1,-11.1,0.6,9200,56.4*,-0.8
O=C(CCCc1ccccc1)Nc1ccc(Br)cc1F,32.0*,-1.2,3547,-7.8,-25.9
COC(=O)C1c2ccsc2CCN1S(=O)(=O)c1cccs1 (stereo unspecified),·,·,·,-15.0,·
CCOc1ccc(NC(=O)N2CCC(c3ccc(C)cc3)C2)cc1 (stereo unspecified),-3.5,-0.8,22970*,0.2,0.6
Cc1cc2ncc(CCCNC(=O)c3c4ccc(Br)cc4nn3C)cn2n1,·,·,·,9.0,·
CC(C(=O)NC1CCCC1)N1CCN(Cc2ccccc2)CC1 (stereo unspecified),2.4,-0.1,4743,2.6,-3.4
COc1ccc(C(=O)/C=C/c2cn(CN3CCN(C)CC3)c3ccccc23)cc1,-1.0,-1.0,23529*,3.2,-1.3
CCN(CC)CCC(O)(c1ccccc1)C1CCCCC1 (stereo unspecified),-209.1,-226.0,60438*,-1.8,?
CNC(=O)c1ccc2c(OC)n(C)nc2c1,·,·,·,15.0,·
Cc1ccc(-c2nnn(CC(=O)N(Cc3ccco3)C(C(=O)NC(C)(C)C)c3ccc(C)o3)n2)o1 (stereo unspecified),-5.4,1.2,4529,-1.3,-1.9
O=C(CCSc1ccccc1)N(CCc1cccs1)C1CCOCC1,·,·,·,-10.0,·
O=C(Nc1nc(-c2ccccn2)cs1)c1ccc(N2C(=O)CCC2=O)cc1,·,·,·,54.8,·
CCc1cc(N2CCOCC2)cc2c1[nH]c1ccccc12,-9.6,7.8,17063*,37.2,8.5
NS(=O)(=O)c1ccc(-n2ncc3c(=O)[nH]c(SCC(=O)N4N=C(c5cccs5)CC4c4ccc(F)cc4)nc32)cc1 (stereo unspecified),·,·,·,-7.0,·
COc1cccc(S(=O)(=O)Nc2ccc(C(=O)NCc3ccco3)cc2)c1,-4.7,-0.4,11265,0.9,1.3
O=C(Nc1ccccc1)c1ccc(N2CCN(c3ccccn3)CC2)c(S(=O)(=O)N2CCOCC2)c1,-1.5,-1.0,16676*,1.4,-1.1
O=C(Nc1ccccc1C(=O)O)c1ccc(NC(=O)c2ccc(Br)o2)cc1,-3.5,-1.5,23730*,-8.6,-0.8
COC(=O)c1ccc(N2CCc3ccccc32)c([N+](=O)[O-])c1,11.5,-2.0,3708,52.0*,-12.9
O=C(c1ccccc1Cl)N(C(=O)N1CCCCC1)c1ccccc1,·,·,·,-3.0,·
CC(SCc1ccccc1)C(=O)Nc1ccc2c(c1)OCO2 (stereo unspecified),-4.4,-1.0,16775*,-0.9,-8.0
Cc1ccc(C)c(OCc2cc(C(=O)N(C)Cc3nccn3C)no2)c1,-0.5,1.1,5258,10.3,-0.9
CN1CCN(c2cc(N3CCc4ccccc4C3)c(F)cc2[N+](=O)[O-])CC1,-3.5,-1.3,2377,40.6*,-20.2
O=C(NCCNc1cc(-n2cccc2)ncn1)c1ccc(Br)o1,·,·,·,0.0,·
Cc1ccc(-n2cc(C(=O)NC(C)CCc3ccccc3)nn2)cc1C (stereo unspecified),·,·,·,-9.0,·
O=C(Nc1ccc(Cl)cc1)Nc1ccc(N2CCOCC2)cc1,3.1,-0.6,4028,4.4,-17.4
